Records with an inconclusive call do not appear. A number with no mark means an inactive call. The source made the active and inactive calls. Unless noted, calls come from the whole dose curve; as a rule, active = well fitted curve in either direction with a large enough effect (not every such curve was filed as active); inconclusive = small, poorly fitted or top-dose-only effect, or another doubt; inactive = flat fitted curve, though single readings scatter. Where a SMILES comes first, the peptide text is derived from it.
experiment: Cell Viability - Hek293 (AID 427;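 active = compounds whose dose-response curve shows a full or clear partial loss of cell viability, called from curve shape rather than a numeric limit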;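 note: potency is the fitted concentration of half-maximal effect; cells exposed to compound for 40 hours at 37 °C before reading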); conditions: qHTS
How it was run: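 qHTS, human embryonic kidney (adenovirus-transformed) cells; 40 hr cpd, 37 °C; CellTiter-Glo ATP luminescence. Norm: DMSO = 0, 100 uM tamoxifen = 100% inhibition. Hill-fit AC50.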

Question: Which Potency does the source give for `ClC1=C(Cl)C2(Cl)C3C(Cl)C(Cl)CC3C1(Cl)C2(Cl)Cl` (stereo unspecified) here?
Answer: 72.7 µM (active)

Question: For `O=[N+]([O-])C(Br)Br`, which Potency is on record?
Answer: > 92 µM

Question: Which Potency does the source give for `[Cd+2].[Cl-].[Cl-]` here?
Answer: 51.2 µM (active)

experiment: NFAT Signaling Pathway (AID 444); conditions: Jurkat NFAT-bla M1, carbachol, beta-lactamase ratio, 5 h; at 17.2 µM (top of the series) unless noted;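 note: carbachol stimulus at about its EC50 of 1 µM final; % is set by controls: 0 for no effect and ±100 for the full control effect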
How it was run: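 Jurkat cells carrying an NFAT-driven β-lactamase reporter and co-transfected muscarinic M1 receptor were treated with compound plus carbachol (1 uM final, an EC50 level) for 5 h at 37 °C. CCF4 loading followed for 1 h at RT; 460/530 nm ratio gave %activity.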

Question: With `Cn1c(O)c(C(=O)c2ccccc2Cl)c(=O)n(C)c1=O` as the molecule, how does the activity change, negative = inhibition read?
Answer: 6.46%

Question: For `O=C(Nc1ccncc1)c1c(O)c2ccccc2n(Cc2ccccc2)c1=O`, which activity change, negative = inhibition is on record?
Answer: 22.9%

Question: With `CCN(CC)CCN=C(C)c1c(O)n(-c2ccccc2OC)c(=O)[nH]c1=O` as the molecule, how does the activity change, negative = inhibition read?
Answer: -15.6%

Question: For `OC(Cc1ccccc1)(c1ccccc1)C1CN2CCC1CC2` (stereo unspecified), which activity change, negative = inhibition is on record?
Answer: -83.4% (active)

Question: Which activity change, negative = inhibition does the source give for `CC(C)[C@@]1(NC(=O)[C@@H]2C=C3c4cccc5[nH]cc(c45)C[C@H]3N(C)C2)O[C@@]2(O)[C@@H]3CCCN3C(=O)[C@H](Cc3ccccc3)N2C1=O` here?
Answer: -19%

Question: Which activity change, negative = inhibition does the source give for `CC(C)C[C@H](NC(=O)[C@@H]1CCCN1C(=O)[C@@H](N)Cc1ccc(O)cc1)C(=O)NCC(N)=O` (H-YPLG-NH2) here?
Answer: 14.8%

Question: With `COCC(C)OC(=O)c1c(N)n(Cc2ccco2)c2nc3ccccc3nc12` (stereo unspecified) as the molecule, how does the activity change, negative = inhibition read?
Answer: 10.7%

Question: For `C[C@@H]1O[C@@H](O[C@H]2C[C@@H](O)[C@]3(CO)[C@@H]4[C@@H](O)C[C@]5(C)[C@H](C6=CC(=O)OC6)CC[C@@]5(O)[C@H]4CC[C@@]3(O)C2)[C@H](O)[C@H](O)[C@@H]1O`, which activity change, negative = inhibition is on record?
Answer: -76.4% [at 38 µM] (active)

Question: With `Oc1cc2c(cc1O)[C@H]1c3ccccc3CN[C@@H]1CC2` as the molecule, how does the activity change, negative = inhibition read?
Answer: -4.87% [at 38 µM]

experiment: Stat Signaling Pathway (AID 446); conditions: ME-180 (cervical carcinoma) SIE beta-lactamase reporter, IL-6 stimulated, 5 h; series mostly up to 17.2 µM;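 note: ME-180 cervical cancer cells given 40 pM IL-6 alongside compound; SIE-controlled beta-lactamase reporter measured as 460/530 nm FRET emission ratio; % is set by controls: 0 for no effect and ±100 for the full control effect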
How it was run: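 Emission at 460 and 530 nm (excitation 405 nm) reports SIE-controlled beta-lactamase in ME-180 cells. Cells received compound with 40 pM IL-6 for 5 hrs at 37 C; data scaled between 300 pM IL-6 and 125 nM JAK-inhibitor controls.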

Question: For `Cn1c(O)c(C(=O)c2ccccc2Cl)c(=O)n(C)c1=O`, which outcome is on record?
Answer: inactive

Question: For `Cc1c(N=Cc2c(O)n(CCc3ccc(F)cc3)c(=O)[nH]c2=O)c(=O)n(-c2ccccc2)n1C`, which outcome is on record?
Answer: inactive

Question: With `CN1CCC(OC(=O)C2c3ccccc3Oc3ccccc32)CC1` as the molecule, how does the outcome read?
Answer: inactive

Question: With `CCN(CC)CCN=C(C)c1c(O)n(-c2ccccc2OC)c(=O)[nH]c1=O` as the molecule, how does the outcome read?
Answer: inactive

Question: With `OC(Cc1ccccc1)(c1ccccc1)C1CN2CCC1CC2` (stereo unspecified) as the molecule, how does the outcome read?
Answer: inactive

Question: For `CC(C)[C@@]1(NC(=O)[C@@H]2C=C3c4cccc5[nH]cc(c45)C[C@H]3N(C)C2)O[C@@]2(O)[C@@H]3CCCN3C(=O)[C@H](Cc3ccccc3)N2C1=O`, which outcome is on record?
Answer: inactive

Question: With `CCOc1ccc(-n2c(O)c(C=Nc3ccc(N(CC)CC)cc3)c(=O)[nH]c2=O)cc1` as the molecule, how does the outcome read?
Answer: inactive

Question: Which outcome does the source give for `COCC(C)OC(=O)c1c(N)n(Cc2ccco2)c2nc3ccccc3nc12` (stereo unspecified) here?
Answer: inactive

Question: With `Oc1cc2c(cc1O)[C@H]1c3ccccc3CN[C@@H]1CC2` as the molecule, how does the outcome read?
Answer: inactive

From PubChem BioAssay (NCATS)
